Calls of active or inactive are those of the source. How the calls were made is not given here.
Test: Rhodamine 123 quenching counterscreen activity, dose response, counter-screen for mtPTP inhibitor project, biochemical, dry powder samples, uHTS hits, fluorescence (AID 743361)
Conditions: Rhodamine 123 fluorescence quenching counterscreen, cell-free

SMILES | IC50
Cc1ccc(Cl)cc1NC(=O)c1cc(-c2cccc(O)c2)on1 | > 100 µM (inactive)
COc1ccc(Cl)cc1C(=O)Nc1ccc(N2CCOCC2)cc1 | > 100 µM (inactive)
COc1ccc(Cl)cc1C(=O)Nc1ccc(CN2CCN(C)CC2)cc1 | > 100 µM (inactive)
O=C(Nc1cccc(Cl)c1Cl)c1cc(-c2cccc(O)c2)on1 | > 100 µM (inactive)
O=C(Nc1ccc(OCc2ccccc2)c(Cl)c1)c1cc(-c2cccc(O)c2)on1 | > 100 µM (inactive)
CN1CCN(CCc2ccc(NS(=O)(=O)c3cc(Cl)cc(Cl)c3)cc2)CC1 | > 100 µM (inactive)
COc1ccc(Cl)cc1C(=O)Nc1ccc(CN2CCCCC2)cc1 | > 100 µM (inactive)
CN1CCN(c2ccc(NS(=O)(=O)c3ccc(F)c(Cl)c3)cc2)CC1 | > 100 µM (inactive)
COc1ccc(Cl)cc1C(=O)Nc1cccc(CN2CCN(C(=O)OC(C)(C)C)CC2)c1 | 73.5 µM (active)
O=C(Nc1cccc(Cl)c1)c1cc(-c2cccc(O)c2)on1 | > 100 µM (inactive)
CCCc1cc(C(=O)Nc2ccc(Br)cc2)no1 | > 100 µM (inactive)
O=C(Nc1ccc(CN2CCCCC2)cc1)c1cc(Cl)cc(OCc2ccccc2)c1 | 26.9 µM (active)
Cc1c(Cl)cccc1NC(=O)c1cc(-c2cccc(O)c2)on1 | > 100 µM (inactive)
O=S(=O)(Nc1ccc(CN2CCCCC2)cc1)c1cccc(Cl)c1 | > 100 µM (inactive)
COc1ccc(Cl)cc1S(=O)(=O)Nc1ccc(N2CCN(C)CC2)cc1 | > 100 µM (inactive)
CCN(C(=O)c1cc(Cl)ccc1OC)c1ccccc1 | > 100 µM (inactive)
O=C(Nc1ccc(CN2CCCCC2)cc1)c1cccc(Cl)c1 | > 100 µM (inactive)
CC(C)C1CCN(CCCC(=O)c2ccc(Br)cc2)CC1 | 64.6 µM (active)
CN1CCN(c2ccc(NC(=O)c3ccc(OCc4ccccc4)cc3)cc2)CC1 | > 100 µM (inactive)
COc1ccc(Cl)cc1C(=O)Nc1ccc(CN2CCOCC2)cc1 | > 100 µM (inactive)
O=C(Nc1cc(Cl)ccc1F)c1cc(-c2cccc(O)c2)on1 | > 100 µM (inactive)
O=C(Nc1cccc(Cl)c1)c1cc(-c2ccccc2)on1 | > 100 µM (inactive)
COc1ccc(Cl)cc1C(=O)Nc1ccc(CN2CCNCC2)cc1 | > 100 µM (inactive)
O=C(Nc1cc(Cl)cc(Cl)c1)c1cc(-c2cccc(O)c2)on1 | > 100 µM (inactive)
CN1CCN(c2ccc(NS(=O)(=O)c3cc(Cl)cc(Cl)c3)cc2)CC1 | > 100 µM (inactive)
CN1CCN(Cc2ccc(NS(=O)(=O)c3cccc(Cl)c3)cc2)CC1 | > 100 µM (inactive)
COc1ccc(NC(=O)c2cc(-c3cccc(O)c3)on2)cc1Cl | > 100 µM (inactive)
COc1ccccc1C(=O)Nc1ccc(CN2CCCCC2)cc1 | > 100 µM (inactive)
O=S(=O)(Nc1ccc(CN2CCCCC2)cc1)c1cc(Cl)cc(Cl)c1 | > 100 µM (inactive)
COc1ccc(Cl)c(C(=O)Nc2ccc(CCN3CCOCC3)cc2)c1 | > 100 µM (inactive)

— PubChem BioAssay AID743361 (Molecular Libraries Program, Specialized Chemistry Center, …, 2014)
